Measurements taken from the supplement of paper PMC3898565.
± gives the uncertainty stated by the source.

These molecules were tested on U87 (assay: cell viability relative to vehicle control; higher = less growth inhibition (less active)). Settings: 10 µM; 72 h.
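Note: viable cell number estimated from Alamar Blue fluorescence read at 560/90, part of a single-dose primary screen of an FDA-approved drug library.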

SMILES	cell viability
Cc1[nH]cnc1CN1CCc2c(c3ccccc3n2C)C1=O	93.5 ± 2.2%
CN1CCN(c2nc3cc(C(F)(F)F)ccc3n3cccc23)CC1	111 ± 2%
OCc1cccnc1	108 ± 1.5%
OCCN1C[C@H](O)[C@@H](O)[C@H](O)[C@H]1CO	123 ± 2.4%
C[C@H]1O[C@H](O[C@H]2[C@H](O)[C@@H](O)[C@@H](O[C@H]3[C@H](O)[C@@H](O)C(O)O[C@@H]3CO)O[C@@H]2CO)[C@H](O)[C@@H](O)[C@@H]1N[C@H]1C=C(CO)[C@@H](O)[C@H](O)[C@H]1O (stereo not given in full)	102.6 ± 0.92%
COC1=C(OC)C(=O)C(CCCCCCCCCCO)=C(C)C1=O	93.41 ± 0.38%
Cc1nc2ccccn2c(=O)c1CCN1CCC(C(=O)c2ccc(F)cc2)CC1	97.4 ± 1.5%
N[C@@H](C(=O)N[C@@H]1C(=O)N2C(C(=O)O)=C(Cl)CS[C@H]12)c1ccccc1	104 ± 1.2%
O=C1CN2Cc3c(ccc(Cl)c3Cl)N=C2N1	103 ± 2.1%
Cc1c2oc3c(C)ccc(C(=O)N[C@@H]4C(=O)N[C@H](C(C)C)C(=O)N5CCC[C@H]5C(=O)N(C)CC(=O)N(C)[C@@H](C(C)C)C(=O)O[C@@H]4C)c3nc-2c(C(=O)N[C@@H]2C(=O)N[C@H](C(C)C)C(=O)N3CCC[C@H]3C(=O)N(C)CC(=O)N(C)[C@@H](C(C)C)C(=O)O[C@@H]2C)c(N)c1=O	16.2 ± 2.6%
CN(C)CCC(c1ccc(Cl)cc1)c1ccccn1 (stereo not given) [Chlorpheniramine]	109 ± 2.8%
CN1CCCC(n2nc(Cc3ccc(Cl)cc3)c3ccccc3c2=O)CC1 (stereo not given)	99 ± 2.2%
O=C(O[C@@H]1C[C@@H]2C[C@H]3C[C@H](C1)N2CC3=O)c1c[nH]c2ccccc12	105.8 ± 0.72%
CC[C@H](C)C(=O)O[C@H]1C[C@H](O)C=C2C=C[C@H](C)[C@H](CC[C@@H](O)C[C@@H](O)CC(=O)O)[C@H]21 [PRAVASTATIN Sodium]	105.9 ± 0.46%
CC(C)/N=c1\cc2n(-c3ccc(Cl)cc3)c3ccccc3nc-2cc1Nc1ccc(Cl)cc1	51.3 ± 3%
COCCOC(=O)C1=C(C)NC(C)=C(C(=O)OC(C)C)C1c1cccc([N+](=O)[O-])c1 (stereo not given)	103 ± 1.5%
CC(C)(C)NC(=O)[C@H]1CC[C@H]2[C@@H]3CC[C@H]4NC(=O)C=C[C@]4(C)[C@H]3CC[C@]12C	104.8 ± 0.76%
CC(C)(C)NCC(O)c1ccc(O)c(CO)c1 (stereo not given)	98.8 ± 8.3%
CN1CCN(c2c(F)cc3c(=O)c(C(=O)O)cn4c3c2SCC4)CC1	99.9 ± 1.7%
C[C@@H]1O[C@@H](OC[C@H]2O[C@@H](Oc3c(-c4ccc(O)c(O)c4)oc4cc(O)cc(O)c4c3=O)[C@H](O)[C@@H](O)[C@@H]2O)[C@H](O)[C@H](O)[C@H]1O	91.89 ± 0.76%

SMILES	cell viability
CCN1CCCC1CNC(=O)c1cc(S(=O)(=O)CC)c(N)cc1OC (stereo not given) [Amisulpride]	101.2 ± 0.96%
CCN1CCC[C@H]1CNC(=O)c1cc(S(N)(=O)=O)ccc1OC	102 ± 3.2%
CN1CCc2cc(Cl)c(O)cc2[C@@H](c2ccccc2)C1	97.5 ± 6.3%
COc1cc2c(cc1OC)C(=O)C(CC1CCN(Cc3ccccc3)CC1)C2 (stereo not given) [Donepezil]	99.1 ± 1.4%
CN1CCC(=C2c3ccccc3CCc3sccc32)CC1 [Pizotyline]	94.7 ± 13%
CCS(=O)(=O)CCn1c([N+](=O)[O-])cnc1C	101 ± 1.7%
Clc1ccc2c(c1)CCc1cccnc1C2=C1CCNCC1	101.5 ± 0.94%
COc1cc(C)c(Cc2cnc(N)nc2N)cc1OC	100 ± 1.7%
C[C@H](CCC(=O)O)[C@H]1CC[C@H]2[C@@H]3C(=O)C[C@@H]4CC(=O)CC[C@]4(C)[C@H]3CC(=O)[C@]12C	103.4 ± 0.82%
CC(=O)OCC(CCn1cnc2cnc(N)nc21)COC(C)=O	104.2 ± 0.4%
O=C1c2c(O)cc(O)cc2O[C@H](c2ccc(O)c(O)c2)[C@H]1O	90.7 ± 4.5%
NC(=O)OCC(COC(N)=O)c1ccccc1 [Felbamate]	105.7 ± 1%
CN1CCN(CCCN2c3ccccc3Sc3ccc(C(F)(F)F)cc32)CC1 [Trifluoperazine]	103 ± 0.17%
O=C1[C@H](CC[C@H](O)c2ccc(F)cc2)[C@@H](c2ccc(O)cc2)N1c1ccc(F)cc1	99.1 ± 2.4%
NNCCc1ccccc1	104.4 ± 0.9%
CCc1ccc(CCOc2ccc(CC3SC(=O)NC3=O)cc2)nc1 (stereo not given)	105 ± 3.6%
Nc1ccn([C@@H]2O[C@H](CO)[C@@H](O)[C@@H]2O)c(=O)n1 [2(1H)-Pyrimidinone, 4-amino-1-D-arabinofuranosyl- [CAS]]	47.5 ± 2.9%
CC(C)NCC(O)c1ccc(NS(C)(=O)=O)cc1 (stereo not given) [Sotalol]	101.7 ± 0.99%
CC[C@H]1OC(=O)[C@H](C)[C@@H](O[C@H]2C[C@@](C)(OC)[C@@H](O)[C@H](C)O2)[C@H](C)[C@@H](O[C@@H]2O[C@H](C)C[C@H](N(C)C)[C@H]2O)[C@](C)(OC)C[C@@H](C)C(=O)[C@H](C)[C@@H](O)[C@]1(C)O	107 ± 1.2%
O=C(O[C@@H]1Cc2c(O)cc(O)cc2O[C@@H]1c1cc(O)c(O)c(O)c1)c1cc(O)c(O)c(O)c1 [Epigallocatechin gallate]	77.8 ± 4.2%
